# Source: PubChem BioAssay
# HTR2A ag – mouse HTR2A agonism via beta-arrestin recruitment; CHO-K1 mHTR2A beta-arrestin complementation, luminescence; percent of 30 µM serotonin response; activation, % at 7.6 µM; 360,000 compounds, 0.66% hits; AID 624169;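 active = activation above a run cutoff, the mean activation of all tested compounds plus 3 SD, cut at about 14% in these data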
# Target sequence (P35363 whole entry, looked up): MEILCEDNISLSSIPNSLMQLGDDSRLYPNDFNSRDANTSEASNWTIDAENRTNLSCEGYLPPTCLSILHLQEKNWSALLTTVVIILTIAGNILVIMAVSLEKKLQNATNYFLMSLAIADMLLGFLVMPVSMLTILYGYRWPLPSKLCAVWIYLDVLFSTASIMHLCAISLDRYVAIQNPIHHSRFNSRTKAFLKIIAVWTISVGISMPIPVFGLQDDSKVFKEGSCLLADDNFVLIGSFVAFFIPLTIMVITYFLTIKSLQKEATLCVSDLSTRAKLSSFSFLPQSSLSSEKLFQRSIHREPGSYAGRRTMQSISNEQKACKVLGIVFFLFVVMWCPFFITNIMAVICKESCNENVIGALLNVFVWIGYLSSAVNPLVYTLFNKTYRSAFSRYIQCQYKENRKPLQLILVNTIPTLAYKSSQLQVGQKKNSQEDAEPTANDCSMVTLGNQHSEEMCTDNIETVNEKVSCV
# GC-B act – GC-B (human) receptor activation; P20594; HEK293-GC-B cells, CNP EC30, cGMP TR-FRET; 0% at EC30 CNP, 100% saturating CNP; activation, % at 10 µM; 370,000 compounds, 0.11% hits; AID 1920062;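 active = activation at 10 µM reaching about 35% in either raw or pattern-adjusted values, limit read from the data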
# MsrA act – bovine methionine sulfoxide reductase A activation; purified bovine MsrA, absorbance read-out; activation, % at 10.6 µM; 360,000 compounds, 0.3% hits; AID 602163; in the data active = activation above about 7.5%
# GC-A act – GC-A (human) enzyme activation. HEK293 GC-A cells, cGMP TR-FRET, EC30 ANP; 0% at EC30 ANP, 100% saturating ANP. activation, % at 10 µM. 370,000 compounds, 0.14% hits. P16066. AID 1671463; in the data active = activation above about 40%
# MsrA inhibitor – bovine MsrA inhibition; purified bovine MsrA, absorbance read-out; inhibition, % at 15.5 µM; 360,000 compounds, 0.75% hits; AID 651718
# MsrA conf – confirmation of bovine MsrA inhibitors; shares compounds with MsrA inhibitor; purified bovine MsrA, absorbance read-out; inhibition, % at 15.5 µM; 2,300 compounds, 41% hits;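 note: coupled to thioredoxin reductase with NADPH and selenocystamine and DMSO as substrate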
# Numbers stand for hits; n = inactive; x = no result shown. Sampled rows, rich in hits. Any-hit rate of the full collection: about 1.8%. Cut-off read from the data, not from the text of the source, unless noted: active = inhibition above about 4.5%; inactive = the rest.
SMILES,HTR2A ag,GC-B act,MsrA act,GC-A act,MsrA inhibitor,MsrA conf
CN1CCC(=NNC(=O)CN(c2cccc([N+](=O)[O-])c2)S(=O)(=O)c2ccccc2)CC1,n,n,n,n,n,x
Cc1ccc(/C=N/NC(=S)NCCc2ccccc2)s1,n,n,n,n,n,x
O=C(N/N=C/c1ccncc1)c1cc2ccccc2o1,n,n,n,n,5.8,n
C/C(=N\NC(=S)Nc1cccc(C)c1)c1cc2ccccc2o1,n,n,n,n,n,x
c1ccc(CNc2nc(-c3cccs3)nc3ccccc23)nc1,n,n,n,n,n,x
O=c1c2[nH]c3cccc(Cl)c3c2ncn1Cc1ccco1,n,n,n,n,n,x
COc1ccc(/C=C/C(=O)c2ccc(O)cc2)cc1,n,n,n,n,5.2,n
CCNC(=O)N1C[C@H]2CON(C)[C@H]2C[C@H]1c1ccccc1Br,n,n,n,n,n,x
CCCCOc1ccc(C(=O)NC2CCCCN(Cc3cccc(Cl)c3)C2=O)cc1 (stereo not given),x,n,x,n,x,x
COc1ccc(/C=[N+](\[O-])C2N(c3ccccc3)C(=S)SC2(C)C)cc1OC (stereo not given),n,n,n,n,5.0,n
Cc1csc2ncc(C(=O)N3CCCc4ccccc43)c(=O)n12,n,n,n,n,4.7,n
CCOC(=O)[C@]12CCCCC/C=C\1N(CCc1ccc(Cl)cc1)C(=O)[C@H]2CC(=O)NCCCN1CCCC1=O,x,n,x,n,x,x
CN(C)c1ccc(C=Nc2cnn(C)c2C(N)=O)cc1,n,n,n,n,4.9,n
CN(C)C=NC(=O)/C(C#N)=C1\CCc2ccccc2N1,n,n,n,n,6.3,n
C/C(CCC(=O)O)=N/Nc1ccc([N+](=O)[O-])cc1[N+](=O)[O-],n,n,n,n,13,9.8
NS(=O)(=O)c1ccc2nc(NC(=O)c3ccncc3)sc2c1,n,n,n,n,5.6,n
CC1(c2nnc(Cc3ccccc3)o2)CC(c2ccc(Br)cc2)=NO1 (stereo not given),n,n,n,n,n,x
COCc1cn(-c2cccc(-c3noc4c3C(=O)N(CC(=O)N3CCOCC3)CC4)c2)nn1,x,n,x,n,x,x
O=C(CCn1nnc(-c2cccs2)n1)N1CCCC1,x,n,x,n,x,x
COCCn1c(/C=C/c2ccccc2)nc2ccccc21,n,n,n,n,5.1,n
COc1ccccc1-c1cc(C(F)(F)F)nc(N2CCOCC2)n1,n,n,n,n,12.5,13.4
CN1c2ccsc2/C(=N/Nc2ccccc2)CS1(=O)=O,n,n,n,n,5.3,n
CCOC(=O)c1sc(N)c(C(N)=O)c1C,n,n,n,n,4.9,n
CCc1cc(-c2[nH]ncc2-c2ccc(OC)cc2)c(O)cc1O,n,n,n,n,7.1,n
N#C/C(=C\c1cn(-c2ccccc2)nc1-c1ccccc1)S(=O)(=O)c1ccccc1,n,n,n,n,n,x
SMILES,HTR2A ag,GC-B act,MsrA act,GC-A act,MsrA inhibitor,MsrA conf
NC1=NC(=O)/C(=C/c2cn(CCC(=O)O)nc2-c2ccc(F)cc2)S1,n,n,n,n,5.0,n
C=CCN(C(=O)[C@@H](CCCC)[C@@H](O)c1ccc2ccccc2c1)c1ccccc1,x,n,x,n,x,x
COc1ccc(CN2CN3Cc4ccccc4C3CS2(=O)=O)cc1 (stereo not given),x,n,x,n,x,x
COc1ccc(CNC(=O)CC(C)S(=O)(=O)c2ccc3c(c2)NC(=O)CO3)cc1 (stereo not given),n,n,n,n,n,x
O=C(Nc1ccc(C(=O)O)cc1)/C(=C\c1ccco1)NC(=O)c1ccccc1,n,n,n,n,n,x
CCOC(=O)/C(C#N)=C/Nc1ccccc1OC,n,n,n,n,12.3,12.4
Cc1ccc2nc(-c3ccc(SCC(=O)O)nc3)[nH]c2c1,n,n,n,n,8.9,4.7
O=C(O)CCCNC(=O)CC1S/C(=N/N=C/c2ccccc2O)NC1=O (stereo not given),n,n,n,n,4.8,n
O=C(CSc1ccc(-c2nc3ccccc3[nH]2)cn1)Nc1ccc(S(=O)(=O)N2CCCC2)cc1,n,n,n,n,n,x
C[C@@H](O[Si](c1ccccc1)(c1ccccc1)C(C)(C)C)[C@H]1C(=O)N[C@H](Cc2cn(S(=O)(=O)c3ccccc3)c3ccccc23)C(=O)N1C,x,n,x,n,x,x
Cc1[nH]n(-c2ccc([N+](=O)[O-])cc2)c(=O)c1C=NCC1CCCO1 (stereo not given),n,n,n,n,6.8,5.3
COc1ccc(-c2cc(-c3nnc(SCc4cccc5ccccc45)n3N)[nH]n2)cc1,x,n,x,n,x,x
O=C(COC(=O)C1CCN(/C=C/C(=O)C(F)(F)F)CC1)Nc1ccccc1,n,n,n,n,4.8,n
CN(Cc1ccccc1)C(=O)OCc1cn(Cc2ccc(Cl)cc2)nn1,x,n,x,n,x,x
CS(=O)(=O)N[C@@H]1C[C@@H]2O[C@@H](CO)CC[C@@H]2O[C@@H]1CCc1ccc(/C=C/c2ccccc2)cc1,x,n,x,n,x,x
O=C(NC(=S)Nc1ccccc1Cl)C1CC1,n,n,n,n,7.0,n
COc1cc(/C=C/c2ccc3cccc([N+](=O)[O-])c3n2)ccc1OCC(=O)O,n,n,n,n,5.8,n
Cc1ccc2nc3n(c(=O)c2c1)-c1cc2ccccc2cc1C(=O)NC3Cc1ccc(O)cc1 (stereo not given),n,n,n,n,n,x
C=CCn1c(SCC(=O)Nc2ccc(OC)cc2)nc2c([nH]c3ccccc32)c1=O,n,n,n,n,n,x
COc1ccc(-c2cc(-c3ccccc3)nc(=O)[nH]2)cc1,n,n,n,n,5.3,n
O=C1NC(=O)/C(=C/c2ccc(O)cc2)S1,n,n,n,n,4.9,4.6
CC(C(=O)NC(C)(C)C)N1C(=O)c2cccc3cccc(c23)C1=O (stereo not given),n,n,n,n,4.8,n
O=C(Nc1nc2cc3c(cc2s1)OCCO3)c1cccc(N2C(=O)CCC2=O)c1,n,n,n,n,n,x
Cc1[nH]c2ccccc2c1/C=N\NC(=O)c1ccco1,n,n,n,n,6.6,5.3
COc1ccc(C2c3[nH]c4ccccc4c3C[C@H]3C(=O)N(c4ccccc4C(=O)N4CCC(C(=O)O)CC4)C(=O)N23)cc1 (stereo not given in full),n,n,n,n,n,x
SMILES,HTR2A ag,GC-B act,MsrA act,GC-A act,MsrA inhibitor,MsrA conf
COc1cccc(CC(=O)N2CCN(C(=O)C(=O)c3ccc(OC)c(OC)c3)CC2)c1,x,n,x,n,n,x
C/C(=N\Nc1ccc([N+](=O)[O-])cc1[N+](=O)[O-])C(C)C(C)C (stereo not given),n,n,n,n,16,14
COCc1cc(C)nc(N/N=C/c2ccc(-c3ccc(Cl)cc3[N+](=O)[O-])o2)c1C#N,n,n,n,n,6.4,n
CSc1ccc(/C=C(/NC(=O)c2ccco2)C(=O)N2CCOCC2)cc1,n,n,n,n,5.0,n
O=C(NCCc1c[nH]c2ccccc12)OCc1cn(Cc2cc(F)cc(F)c2)nn1,x,n,x,n,x,x
CCOC(=O)c1cc2ccc3ccccc3c2oc1=O,n,n,n,n,15,10
O=C(c1ccco1)c1cc2c(ccc3ccccc32)oc1=O,n,n,n,n,13,28
COc1ccc(C(=O)N/N=C/c2ccc(SC)cc2)cc1,n,n,n,n,5.2,5.9
